# Results filed as inconclusive are left out. A call without a number means that no potency is given here. Unmarked numbers belong to inactive results. Activity calls are given as the source filed them. The call rests on the fitted dose curve; in most records, active means well fitted curve in the direction sought with a large enough effect in the repeat runs; inconclusive means weak or mixed curves; inactive means no such curve, though single readings can be large; an effect the other way counts as inactive or inconclusive.
# Experiments:
# [1] = biological target: Cytochrome P450 2D6 (Homo sapiens) (UniProt P10635); assay: Cytochrome P450 Family 2 Subfamily D Member 6 (CYP2D6) small molecule antagonists: luciferase reporter qHTS assay (AID 1671196); further: nearly all actives have a fitted effect of over 50% in size
# Sequence of Cytochrome P450 2D6 (Homo sapiens) (P10635 whole entry, looked up): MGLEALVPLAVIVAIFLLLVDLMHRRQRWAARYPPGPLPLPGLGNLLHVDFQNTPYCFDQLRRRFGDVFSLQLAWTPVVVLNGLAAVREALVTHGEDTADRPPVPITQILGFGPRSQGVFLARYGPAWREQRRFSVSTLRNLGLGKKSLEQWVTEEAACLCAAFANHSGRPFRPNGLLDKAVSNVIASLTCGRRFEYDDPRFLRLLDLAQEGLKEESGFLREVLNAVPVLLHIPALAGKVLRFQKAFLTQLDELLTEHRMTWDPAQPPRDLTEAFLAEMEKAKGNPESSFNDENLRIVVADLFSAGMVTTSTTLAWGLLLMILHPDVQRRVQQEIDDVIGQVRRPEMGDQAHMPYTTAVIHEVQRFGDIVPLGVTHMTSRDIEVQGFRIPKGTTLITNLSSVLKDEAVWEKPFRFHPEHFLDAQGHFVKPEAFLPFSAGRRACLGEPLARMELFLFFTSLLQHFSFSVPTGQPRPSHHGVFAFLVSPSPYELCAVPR
# Method in brief: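 Enzyme and proluciferin substrate were first combined with test chemical for 10 min at room temperature. Adding NADPH regeneration solution started a 1 h reaction, stopped with luciferin detection reagent and read by luminescence 20 min later.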
# [2] = biological target: Cytochrome P450 1A2 (Homo sapiens) (UniProt P05177); assay: Cytochrome P450 Family 1 Subfamily A Member 2 (CYP1A2) small molecule antagonists: luciferase reporter qHTS assay (AID 1671199); further: nearly all actives have a fitted effect of over 50% in size
# Sequence of Cytochrome P450 1A2 (Homo sapiens) (P05177 whole entry, looked up): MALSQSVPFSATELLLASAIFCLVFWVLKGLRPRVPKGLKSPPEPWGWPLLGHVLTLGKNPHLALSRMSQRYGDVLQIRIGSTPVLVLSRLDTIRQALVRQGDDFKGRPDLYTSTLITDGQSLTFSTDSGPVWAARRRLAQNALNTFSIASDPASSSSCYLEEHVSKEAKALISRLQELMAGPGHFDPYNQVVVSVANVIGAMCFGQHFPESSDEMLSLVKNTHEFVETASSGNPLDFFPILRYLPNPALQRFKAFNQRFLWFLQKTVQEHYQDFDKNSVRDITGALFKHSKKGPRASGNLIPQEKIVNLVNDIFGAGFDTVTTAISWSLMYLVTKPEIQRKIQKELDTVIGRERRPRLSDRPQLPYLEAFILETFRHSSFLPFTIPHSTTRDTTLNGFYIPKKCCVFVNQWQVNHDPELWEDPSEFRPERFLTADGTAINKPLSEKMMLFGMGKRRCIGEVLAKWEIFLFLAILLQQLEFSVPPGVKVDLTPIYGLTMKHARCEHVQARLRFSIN
# Method in brief: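 Compounds were incubated with CYP1A2 and a luminogenic proluciferin substrate for 10 min at room temperature before the reaction was started with NADPH regeneration solution. After 1 h, detection reagent was added and light output, proportional to CYP activity, was recorded.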
# [3] = biological target: Voltage-gated inwardly rectifying potassium channel KCNH2 (Homo sapiens) (UniProt Q12809); assay: Human Ether-a-go-go-Related Gene (hERG) channel small molecule antagonists: fluorescence cell-based qHTS assay (AID 1671200); further: nearly all actives have a fitted effect of over 50% in size
# Sequence of Voltage-gated inwardly rectifying potassium channel KCNH2 (Homo sapiens) (Q12809 whole entry, looked up): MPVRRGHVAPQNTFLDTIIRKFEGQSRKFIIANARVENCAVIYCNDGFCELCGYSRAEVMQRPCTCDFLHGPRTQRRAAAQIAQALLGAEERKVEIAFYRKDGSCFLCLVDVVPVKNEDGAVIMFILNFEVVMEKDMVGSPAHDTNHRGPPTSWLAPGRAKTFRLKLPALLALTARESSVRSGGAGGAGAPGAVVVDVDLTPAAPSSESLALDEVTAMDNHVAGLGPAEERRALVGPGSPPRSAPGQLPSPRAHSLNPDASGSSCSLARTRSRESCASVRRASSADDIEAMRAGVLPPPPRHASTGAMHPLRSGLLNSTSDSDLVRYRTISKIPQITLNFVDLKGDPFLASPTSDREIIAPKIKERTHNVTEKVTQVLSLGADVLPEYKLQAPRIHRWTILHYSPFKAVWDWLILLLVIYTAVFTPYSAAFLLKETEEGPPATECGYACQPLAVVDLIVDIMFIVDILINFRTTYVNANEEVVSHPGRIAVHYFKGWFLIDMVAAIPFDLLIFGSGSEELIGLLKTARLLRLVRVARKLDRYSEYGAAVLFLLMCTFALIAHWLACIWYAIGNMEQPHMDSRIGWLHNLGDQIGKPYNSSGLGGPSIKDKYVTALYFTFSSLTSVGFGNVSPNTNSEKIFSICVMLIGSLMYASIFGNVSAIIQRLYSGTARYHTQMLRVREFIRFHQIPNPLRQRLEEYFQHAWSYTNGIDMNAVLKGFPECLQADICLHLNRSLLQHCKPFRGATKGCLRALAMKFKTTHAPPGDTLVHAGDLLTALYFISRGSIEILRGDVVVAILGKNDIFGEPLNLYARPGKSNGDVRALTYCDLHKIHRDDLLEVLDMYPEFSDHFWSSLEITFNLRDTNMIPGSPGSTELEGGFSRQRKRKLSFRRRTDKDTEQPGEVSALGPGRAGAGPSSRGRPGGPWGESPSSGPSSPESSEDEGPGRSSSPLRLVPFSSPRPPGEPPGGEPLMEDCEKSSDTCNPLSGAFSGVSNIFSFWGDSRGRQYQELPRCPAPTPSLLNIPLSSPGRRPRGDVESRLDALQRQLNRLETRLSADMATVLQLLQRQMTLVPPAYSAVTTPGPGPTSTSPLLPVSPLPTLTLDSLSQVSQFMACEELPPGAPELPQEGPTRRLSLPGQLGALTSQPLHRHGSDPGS
# Method in brief: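 Thallium flux as potassium surrogate: FluxOR II dye loaded 1 h at room temperature into hERG-expressing U2OS cells, then stimulus buffer added after 10 min. Kinetic 480 nm excitation/540 nm emission read, 2 min.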
# [4] = biological target: Cytochrome P450 3A4 (Homo sapiens) (UniProt P08684); assay: Cytochrome P450 Family 3 Subfamily A Member 4 (CYP3A4) small molecule antagonists: luciferase reporter qHTS assay (AID 1671201); further: nearly all actives have a fitted effect of over 50% in size
# Sequence of Cytochrome P450 3A4 (Homo sapiens) (P08684 whole entry, looked up): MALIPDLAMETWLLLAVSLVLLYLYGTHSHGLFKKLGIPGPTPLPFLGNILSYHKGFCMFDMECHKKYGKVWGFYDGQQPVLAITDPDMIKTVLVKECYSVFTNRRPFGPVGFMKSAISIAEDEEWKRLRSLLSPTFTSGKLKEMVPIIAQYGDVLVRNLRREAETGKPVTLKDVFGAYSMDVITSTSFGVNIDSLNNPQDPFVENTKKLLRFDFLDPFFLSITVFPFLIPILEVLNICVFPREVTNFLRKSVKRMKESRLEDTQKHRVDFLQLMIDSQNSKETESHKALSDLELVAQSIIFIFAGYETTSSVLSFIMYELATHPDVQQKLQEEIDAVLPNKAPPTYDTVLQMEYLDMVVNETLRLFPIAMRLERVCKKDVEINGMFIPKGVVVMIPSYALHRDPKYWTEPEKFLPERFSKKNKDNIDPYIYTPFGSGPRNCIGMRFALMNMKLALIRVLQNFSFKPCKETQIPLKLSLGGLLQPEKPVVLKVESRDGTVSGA
# Method in brief: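 Recombinant human CYP3A4 converts a proluciferin substrate to luciferin over 1 h at room temperature after NADPH regeneration solution is added (compound preincubated 10 min); detection reagent stops reaction, luminescence read 20 min later as relative units.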
# [5] = biological target: Cytochrome P450 2C9 (Homo sapiens) (UniProt P11712); assay: Cytochrome P450 Family 2 Subfamily C Member 9 (CYP2C9) small molecule antagonists: luciferase reporter qHTS assay (AID 1671198); further: nearly all actives have a fitted effect of over 50% in size
# Sequence of Cytochrome P450 2C9 (Homo sapiens) (P11712 whole entry, looked up): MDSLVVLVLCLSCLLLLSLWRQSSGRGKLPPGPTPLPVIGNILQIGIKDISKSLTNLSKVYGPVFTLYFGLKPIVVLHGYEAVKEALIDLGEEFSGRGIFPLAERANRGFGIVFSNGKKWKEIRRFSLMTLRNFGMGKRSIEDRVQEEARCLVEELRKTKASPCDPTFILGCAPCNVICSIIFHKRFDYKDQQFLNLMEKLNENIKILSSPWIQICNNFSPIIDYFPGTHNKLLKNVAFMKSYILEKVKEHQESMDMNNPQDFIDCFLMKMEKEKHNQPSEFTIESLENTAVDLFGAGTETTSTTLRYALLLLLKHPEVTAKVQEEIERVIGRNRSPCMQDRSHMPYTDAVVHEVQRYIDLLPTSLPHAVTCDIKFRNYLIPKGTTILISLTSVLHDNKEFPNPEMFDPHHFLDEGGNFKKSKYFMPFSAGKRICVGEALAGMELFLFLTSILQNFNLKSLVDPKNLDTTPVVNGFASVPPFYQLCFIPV
# Method in brief: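 Enzyme-substrate mix preincubated with compound 10 min at room temperature; reaction started with NADPH regeneration solution, 1 h 37C. Luminescent luciferin product read after 20 min detection reagent.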
# [6] = biological target: Cytochrome P450 2C19 (Homo sapiens) (UniProt P33261); assay: Cytochrome P450 Family 2 Subfamily C Member 19 (CYP2C19) small molecule antagonists: luciferase reporter qHTS assay (AID 1671197); further: nearly all actives have a fitted effect of over 65% in size
# Sequence of Cytochrome P450 2C19 (Homo sapiens) (P33261 whole entry, looked up): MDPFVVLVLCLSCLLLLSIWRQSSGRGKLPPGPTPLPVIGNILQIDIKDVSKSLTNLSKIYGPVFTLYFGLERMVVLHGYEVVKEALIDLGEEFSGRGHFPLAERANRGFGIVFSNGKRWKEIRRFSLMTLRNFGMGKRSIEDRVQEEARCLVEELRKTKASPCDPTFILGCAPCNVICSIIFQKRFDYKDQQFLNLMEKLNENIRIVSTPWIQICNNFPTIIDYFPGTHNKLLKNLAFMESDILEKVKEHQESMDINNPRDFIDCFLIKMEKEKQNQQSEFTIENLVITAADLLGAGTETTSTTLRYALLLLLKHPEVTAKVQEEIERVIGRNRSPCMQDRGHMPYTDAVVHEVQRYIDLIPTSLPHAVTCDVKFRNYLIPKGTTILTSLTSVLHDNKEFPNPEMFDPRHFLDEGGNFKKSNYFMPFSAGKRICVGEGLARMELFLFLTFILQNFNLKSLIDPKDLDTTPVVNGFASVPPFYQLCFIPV
# Method in brief: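 Relative luminescence units recorded 20 min after the detection reagent stopped a 1 h, 37C CYP2C19 reaction on proluciferin substrate, which was started by NADPH regeneration following 10 min room-temperature compound preincubation; ketoconazole positive control.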
# Potency means the concentration at half of the fitted maximal effect.
Compound,Potency [1],Potency [2],Potency [3],Potency [4],Potency [5],Potency [6]
Nc1ccc(N=Nc2ccc(N)cc2)cc1,inactive,10 µM (active),inactive,5.02 µM (active),–,–
CN(C)CC/C=C1\c2ccccc2Sc2ccc(Cl)cc21,2.75 µM (active),7.23 µM (active),3.01 µM (active),–,inactive,–
C=CC(=O)O,inactive,inactive,inactive,–,–,–
O=C(O)/C=C/c1ccc(O)c(O)c1,inactive,inactive,inactive,inactive,inactive,–
CCCCCCCCCCCSCC(=O)O,31.7 µM (active),inactive,inactive,inactive,71 µM (active),–
Nc1ccc(NC(=O)c2ccc(N)cc2)cc1,inactive,inactive,inactive,5.65 µM (active),–,–
CCOc1ncc(F)c(=O)[nH]1,inactive,–,inactive,inactive,–,inactive
BrC(Br)C(Br)Br,inactive,–,inactive,inactive,inactive,–
Cc1cc(CCCOc2c(C)cc(-c3noc(C(F)(F)F)n3)cc2C)on1,–,–,–,–,–,21.9 µM (active)
O=C(C(=O)c1ccco1)c1ccco1,–,35.9 µM (active),inactive,–,inactive,80.4 µM (active)
COc1ccc(/C=C/C(=O)c2ccc(OC)cc2OC)cc1,–,4.56 µM (active),inactive,–,6.92 µM (active),3.89 µM (active)
CC(=O)OCC1=C(C(=O)O)N2C(=O)[C@@H](NC(=O)CSc3ccncc3)[C@H]2SC1,11 µM (active),inactive,inactive,–,–,–
C=Cc1ccc(OC(C)=O)cc1,inactive,–,inactive,inactive,–,inactive
CN=C(N)NC(=O)Nc1c(C)cccc1C,inactive,inactive,inactive,inactive,inactive,–
COc1ccc(-c2cc(C(F)F)nn2-c2ccc(S(N)(=O)=O)cc2)cc1F,8.71 µM (active),inactive,–,–,8.71 µM (active),–
O=C(O)CCC(=O)OC[C@@H](NC(=O)C(Cl)Cl)[C@H](O)c1ccc([N+](=O)[O-])cc1,inactive,inactive,inactive,–,inactive,–
C=CC(=O)NC(C)C,inactive,–,inactive,inactive,–,inactive

Compound,Potency [1],Potency [2],Potency [3],Potency [4],Potency [5],Potency [6]
O=C(Nc1ccc(C(=O)O)c(O)c1)c1ccccc1,15.5 µM (active),inactive,inactive,–,–,–
O=C1NC(=O)c2cccc3cccc1c23,inactive,3.17 µM (active),inactive,inactive,inactive,–
c1ccc(CNc2ncnc3c2ncn3C2CCCCO2)cc1 (stereo not given),inactive,28.3 µM (active),inactive,–,–,–
O=C(O)CNC(=O)c1ccccc1I,inactive,–,inactive,inactive,inactive,–
O=C(O)CCCc1c[nH]c2ccccc12,inactive,inactive,inactive,inactive,inactive,–
Cc1ccccc1S(N)(=O)=O,inactive,–,inactive,inactive,–,inactive
CC(C)C1CCC(C(=O)N[C@H](Cc2ccccc2)C(=O)O)CC1 (stereo not given in full),inactive,inactive,inactive,inactive,–,–
CCN(CC)CC(=O)Nc1c(C)cccc1C(=O)OC,38.9 µM (active),inactive,inactive,–,inactive,–
OCC(CO)n1cnc(-c2ccc(F)cc2)c1-c1ccnc(Oc2ccccc2)n1,–,inactive,inactive,–,35.6 µM (active),31.7 µM (active)
CCO[Si](C)(CCCOCC1CO1)OCC (stereo not given),inactive,–,inactive,39.9 µM (active),–,inactive
O=C(O)CCC(=O)c1ccc(-c2ccccc2)cc1,inactive,inactive,inactive,inactive,–,–
CC(C)(C)C1(CCc2ccc(Cl)cc2)CO1 (stereo not given),–,20 µM (active),24.5 µM (active),–,17.8 µM (active),1.26 µM (active)
CC(=O)OCCC1CCCCC1,inactive,–,inactive,inactive,–,inactive
CC(C)(C)CCCCCCOC(=O)c1ccccc1C(=O)OCCCCCCC(C)(C)C,inactive,inactive,inactive,inactive,inactive,–
CC(C(=O)O)c1ccc(C(=O)c2cccs2)cc1 (stereo not given),inactive,–,inactive,inactive,7.76 µM (active),–
C=CCOC(=O)COCCC(C)C,–,inactive,inactive,inactive,inactive,–

# Source: PubChem BioAssay (Tox21)
